From ChEMBL document CHEMBL4513146, “CO-ADD screening of Karazin Kharkiv National University (Ukraine) compounds”
Results with a measured potency or affinity are listed apart.

Assays:
[1] = system: Klebsiella pneumoniae; settings: Concentration 32 ug.mL-1;; ASSAY_TEST Inhibition of Bacterial Growth; detection method Absorption (OD600); MEDIA CAMHB; plate type 384well; NBS; CORNING #3640; time 18 hr
[2] = system: Candida albicans; settings: Concentration 32 ug.mL-1; ASSAY_TEST Inhibition of Fungal Growth; detection method Absorption (OD530)
[3] = system: Cryptococcus neoformans; settings: Concentration 32 ug.mL-1; ASSAY_TEST Inhibition of Fungal Growth; detection method Resazurin; Absorption (OD600-OD570); plate type 384well; NBS; CORNING #3640

Row | Structure (SMILES) | Inhibition [1] [%] | Inhibition [2] [%] | Inhibition [3] [%]
1 | CCOc1ccc(-n2ccn3c(SCC(=O)Nc4ccc(C)c(C)c4)nnc3c2=O)cc1 | -8.39 | 2.77 | -12.45
2 | COc1ccc(Cl)cc1NC(=O)Cn1nc2c3cc(-c4ccc(C)c(C)c4)nn3ccn2c1=O | -20.97 | 12.28 | -11.29
3 | Cc1ccc(-n2ccn3c(SCC(=O)Nc4ccc5c(c4)OCCO5)nnc3c2=O)cc1C | 9.68 | 0.14 | -6.74
4 | Cc1c(Cl)cccc1NC(=O)CSc1nc2ccccc2n2c(C)nnc12 | 13.43 | 0.95 | -27.73
5 | O=C(CSc1nc2ccccc2n2cnnc12)Nc1cccc(Br)c1 | 2.26 | -0.56 | -6.2
6 | CCCCc1ccc(NC(=O)Cn2nc3c(N4CCSCC4)nc4ccccc4n3c2=O)cc1 | 15.26 | -0.87 | -24.44
7 | COc1cccc(CN(c2ccccc2)S(=O)(=O)c2ccc3nncn3c2)c1 | 0.32 | 2.69 | -7.16
8 | COc1ccc(C)cc1NC(=O)Cn1nc2c3cc(-c4ccc(Cl)cc4)nn3ccn2c1=O | 15.75 | -1.06 | -27.09
9 | CCc1ccc(N(Cc2ccccc2)S(=O)(=O)c2cccn3cnnc23)cc1 | 1.9 | 2.34 | -3.81
10 | Cc1cc(C)c(C(=O)CSc2nnc3c(=O)n(-c4ccc(F)cc4)ccn23)cc1C | 7.49 | 4.64 | -8.78
